Experimental data from PMC5540273 (PLoS ONE, 2017).

What was measured:
VPS34 = system: T1, VPS34
T1 construct: gene PIK3C3

AAK1 = settings: concentration: 1 μM, replicates: in singlicate; n = 1
ABL1-nonphosphorylated = settings: concentration: 1 μM, replicates: in singlicate; n = 1
ABL1-phosphorylated = settings: concentration: 1 μM, replicates: in singlicate; n = 1
ABL2 = settings: concentration: 1 μM, replicates: in singlicate; n = 1
YSK4 = system: T2, YSK4
T2 construct: gene MAP3K19

[1] = system: TYK2(JH2domain-pseudokinase)
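Wherever %Inh is given: KINOMEscan kinase panel screen.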
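Wherever Kd is given: kd values determined as follow-up on hits from a single-replicate KINOMEscan panel screen.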

Cc1ccccc1COc1cc(-n2cnc3cc(Cl)ccc32)sc1C(N)=O [GW813349]
Kd (VPS34): > 10 µM
%Inh (AAK1): 2%
%Inh (ABL1-nonphosphorylated): 9%
%Inh (ABL1-phosphorylated): 14%
%Inh (ABL2): 13%

CCS(=O)(=O)c1ccc(OC)c(Nc2ncc(-c3ccc(F)cc3)o2)c1.Cl [GW591947]
%Inh (AAK1): 4%
%Inh (ABL1-nonphosphorylated): 0%
%Inh (ABL1-phosphorylated): 0%
%Inh (ABL2): 0%

O=C(Nc1n[nH]c2cc(-c3ccccc3F)ccc12)C1CC1 [SB-733371]
Kd (YSK4): 200 nM
%Inh (AAK1): 9%
%Inh (ABL1-nonphosphorylated): 46%
%Inh (ABL1-phosphorylated): 21%
%Inh (ABL2): 9%

COC(=O)c1c(-c2ccccc2)c2cc(Br)ccc2c(=O)n1Cc1ccc(S(C)(=O)=O)cc1
%Inh (AAK1): 27%
%Inh (ABL1-nonphosphorylated): 25%
%Inh (ABL1-phosphorylated): 9%
%Inh (ABL2): 32%

O=C(Nc1n[nH]c2nc(-c3ccccc3)c(Br)cc12)C1CC1 [SB-708998]
Kd (YSK4): 640 nM
%Inh (AAK1): 8%
%Inh (ABL1-nonphosphorylated): 43%
%Inh (ABL1-phosphorylated): 11%
%Inh (ABL2): 2%

C[C@@H]1CC[C@H](C(=O)NC2CCCCC2)CN1c1cc(-c2ccc3c(N)n[nH]c3c2)nc(N)n1 [GSK2291363]
%Inh (AAK1): 55%
%Inh (ABL1-nonphosphorylated): 5%
%Inh (ABL1-phosphorylated): 0%
%Inh (ABL2): 20%

O=C1NC(=O)C(c2ccccc2)=C1Nc1cccc(O)c1 [SB-390534]
%Inh (AAK1): 0%
%Inh (ABL1-nonphosphorylated): 22%
%Inh (ABL1-phosphorylated): 5%
%Inh (ABL2): 1%

CN(C)c1cc(-c2ccc3c(N)n[nH]c3c2)nc(N)n1 [GSK2219329]
Kd (TXK): > 10 µM
Kd (ZAK): > 10 µM
%Inh (AAK1): 10%
%Inh (ABL1-nonphosphorylated): 0%
%Inh (ABL1-phosphorylated): 0%
%Inh (ABL2): 0%

Cc1cc(Nc2nc(-c3cccc(C)n3)nc3ccccc23)ccn1 [GW872411]
%Inh (AAK1): 0%
%Inh (ABL1-nonphosphorylated): 52%
%Inh (ABL1-phosphorylated): 13%
%Inh (ABL2): 0%

CCC(=O)c1c(-c2ccccc2)c2cc(Cl)ccc2c(=O)n1Cc1ccc(C(=O)O)cc1
%Inh (AAK1): 0%
%Inh (ABL1-nonphosphorylated): 30%
%Inh (ABL1-phosphorylated): 0%
%Inh (ABL2): 15%

Nc1n[nH]c2ncc(-c3ccccc3)cc12 [SB-517081]
Kd [1]: 950 nM
%Inh (AAK1): 36%
%Inh (ABL1-nonphosphorylated): 0%
%Inh (ABL1-phosphorylated): 18%
%Inh (ABL2): 17%

COc1ccc(-c2coc3ccc(-c4nnc(SCc5cccc(C#N)c5)o4)cc23)cc1
Kd (ULK3): > 10 µM
%Inh (AAK1): 0%
%Inh (ABL1-nonphosphorylated): 23%
%Inh (ABL1-phosphorylated): 0%
%Inh (ABL2): 0%

COc1cc(Nc2nccc(N3CCC(NC(=O)C(C)c4ccc(Cl)cc4)C3)n2)cc(OC)c1OC (centres unmarked) [GSK1379757]
%Inh (AAK1): 37%
%Inh (ABL1-nonphosphorylated): 0%
%Inh (ABL1-phosphorylated): 0%
%Inh (ABL2): 7%

COC(=O)c1c(-c2ccccc2)c2cc(Br)ccc2c(=O)n1Cc1ccc(NC(=O)CCC(=O)O)cc1
%Inh (AAK1): 13%
%Inh (ABL1-nonphosphorylated): 38%
%Inh (ABL1-phosphorylated): 0%
%Inh (ABL2): 18%

Nc1nc(N)c2nc(-c3ccccc3)[nH]c2n1 [SKF-12778]
%Inh (AAK1): 23%
%Inh (ABL1-nonphosphorylated): 18%
%Inh (ABL1-phosphorylated): 15%
%Inh (ABL2): 9%

CCc1ccc(-c2ccc3c(c2)-c2nn(C)cc2S(=O)(=O)N3C)cc1
%Inh (AAK1): 19%
%Inh (ABL1-nonphosphorylated): 31%
%Inh (ABL1-phosphorylated): 0%
%Inh (ABL2): 0%

Cc1nnc(-c2ccc3ncn(-c4ccc(S(C)=O)cc4)c3c2)o1 (centres unmarked)
%Inh (AAK1): 0%
%Inh (ABL1-nonphosphorylated): 22%
%Inh (ABL1-phosphorylated): 0%
%Inh (ABL2): 6%

CCCNC(=O)Nc1ccc(Oc2ncnc3ccn(C)c23)cc1
%Inh (AAK1): 13%
%Inh (ABL1-nonphosphorylated): 30%
%Inh (ABL1-phosphorylated): 6%
%Inh (ABL2): 4%

Cc1cccc(-c2cc(-c3c[nH]nc3-c3ccccn3)ccn2)c1 [GW679395]
%Inh (AAK1): 14%
%Inh (ABL1-nonphosphorylated): 68%
%Inh (ABL1-phosphorylated): 29%
%Inh (ABL2): 48%

CCC(=O)c1c(-c2ccccc2)c2cc(Cl)ccc2c(=O)n1Cc1cc(S(C)(=O)=O)n(CC(N)=O)n1
%Inh (AAK1): 0%
%Inh (ABL1-nonphosphorylated): 44%
%Inh (ABL1-phosphorylated): 9%
%Inh (ABL2): 0%

CCC(=O)c1c(-c2ccccc2)c2cc(Cl)ccc2c(=O)n1Cc1cc(C(=O)NC2CC2)n(C)n1
%Inh (AAK1): 20%
%Inh (ABL1-nonphosphorylated): 20%
%Inh (ABL1-phosphorylated): 0%
%Inh (ABL2): 9%

CCc1nc(-c2cccc(C)c2)c(-c2ccncc2)s1
%Inh (AAK1): 0%
%Inh (ABL1-nonphosphorylated): 60%
%Inh (ABL1-phosphorylated): 11%
%Inh (ABL2): 6%

Cl.c1ccc(Cn2cnc3cc(Nc4ncnc5ccccc45)ccc32)cc1 [GW272142]
%Inh (AAK1): 5%
%Inh (ABL1-nonphosphorylated): 0%
%Inh (ABL1-phosphorylated): 0%
%Inh (ABL2): 9%

Nc1ncnc2c1ncn2-c1ccc(Cl)cc1 [AH2635]
%Inh (AAK1): 0%
%Inh (ABL1-nonphosphorylated): 0%
%Inh (ABL1-phosphorylated): 0%
%Inh (ABL2): 0%

COc1ccc(CNC(=O)NC2CCN(c3ccnc(Nc4ccc(F)cc4)n3)C2)cc1 (centres unmarked) [GSK1379706]
%Inh (AAK1): 32%
%Inh (ABL1-nonphosphorylated): 0%
%Inh (ABL1-phosphorylated): 0%
%Inh (ABL2): 2%
